The target of the first test is AHCY. Briefly: pooled miR-30 sensor sort-seq; sequence = guide strand. The following applies: shRNA.
In turn, TTGCTTCTCAGTTAGCTTGGTC gave a sensor-assay potency score (higher = more potent) of -0.044.
As for TTAGCTTGGTCAACTTCACATT, the sensor-assay potency score (higher = more potent) was -0.84.
For TTGTCAAACTTGCTCTTGGTGA, the sensor-assay potency score (higher = more potent) is -0.625.
In the case of TTGTAGAGGTTGTGGACCCCAG, the sensor-assay potency score (higher = more potent) was -0.72.
On to TATAAGTCCACAGACCAGGTGA, for which the sensor-assay potency score (higher = more potent) was 0.25.
The sequence TAGAGGTTGTCAAACTTGCTCT showed a sensor-assay potency score (higher = more potent) of -0.554.
The same measure, in the same setting: the value for TAGCTTGGTCAACTTCACATTC was -1.21; that for TCGGCCAGCAGGATGATGCGGC was -0.886.
In turn, TAACAGTCTATTCTAACCCCTG registered a sensor-assay potency score (higher = more potent) of -0.522.
Take ATCTCGGTGATGATGACGCGGG: the sensor-assay potency score (higher = more potent) was -1.23.
As to TTCATCTGCTCAAAGTGCCGGC, the sensor-assay potency score (higher = more potent) was -0.375.
Still for that read-out and setting: in the case of TCTTTTAACATTATAGGCCAAA it was -1.21; in that of AAACTTGCTCTTGGTGACGGAG, -1.03; in that of TCATCTTGTAGAGGTTGTGGAC, -0.726.
Still for that read-out and setting: in the case of TTGATGTTCACCTTCTCCACGG it was 0.235; in that of TTAACAGTCTATTCTAACCCCT, -0.371; in that of ACACACAATGGCATCATCCTTC, -0.521.
On the same count and under the same terms, the value for ATGATGTCAATACAGCCTGTGG was -1.59; that for TTACTCATCACGAAGCTGGGGT was 0.777.
For TTGGTGTGGATGAGGTTGGTGA, the sensor-assay potency score (higher = more potent) was -1.01.
TTCAGCCACTGCCTCATCCAGC: the sensor-assay potency score (higher = more potent) is -0.886.

For a further test, the target named is AHDC1. Described as above. The following applies: shRNA.
TTGGGTACCATGTAGCCACCGG showed a sensor-assay potency score (higher = more potent) of -0.207.
Same read-out and setting: the value for TTCTTCATCTTCAGCAGCGGGG was -0.945; that for ATGCTTGCCATCAAGCTCGGGA was -0.78.
Consider TTTGCGGGTAGAGACCACTGGG, for which the sensor-assay potency score (higher = more potent) was -0.394.
TTTGTATGTGGTCTTGTTCCGC displayed a sensor-assay potency score (higher = more potent) of 0.223.
Regarding TTGAACTGGGTGCTGTCGGAGG, the sensor-assay potency score (higher = more potent) is -0.689.
Still for that read-out and setting: in the case of TTGCTGTTAGCGCAGTCCTGGC it was -1.57; in that of TTGTATGTGGTCTTGTTCCGCC, -0.176.
The same measure, in the same setting: the value for TCTGGTTCCAGTTGTAGCCGGG was 0.572.
Same read-out and setting: the value for TAGCTTGCTGCTCGTCCTGGTG was -0.838; that for AACTCTGGGACTGAGACCGGGC was -0.558.
Regarding TTGCGGGTAGAGACCACTGGGG, the sensor-assay potency score (higher = more potent) was -0.627.

The next test deals with AIG1. The description is as above. The following applies: shRNA.
Turning to AATTCTTTAACACACAGTGAGG, the sensor-assay potency score (higher = more potent) is -1.45.
With TAGTTACACAGGATAGAGCAGT, the sensor-assay potency score (higher = more potent) is -0.722.
Still for that read-out and setting: the value for TTGGAAACAACTGTATTCTATG was -0.738; that for TAATATAAAGGGCAGAACCGTC was -1.19; that for TAAATGATCCAGAACACTGCTA was 0.31.
The same measure, in the same setting: in the case of TTATCAGTAATGACTTTGGGAA it was -0.914; in that of TTTGGAAACAACTGTATTCTAT, -0.0597.

Source of the values: the OligoGym collection.
Further: reference of the scale not given here.
